The campaign covered roughly 66,000 compounds. About 960 (1.5%) showed an effect of 50% or more. For the sample, strong results were picked, then their nearest neighbours and some compounds at random.
Tested on: Trypanosoma brucei
Assay: Trypanosoma brucei 72 hour study
Type: functional, organism-based
Design: scale not given: in the data most compounds retested in dose-response had high values

CC(C)NC(=O)C1CN(Cc2ccc(F)cc2)CC12CCOCC2.O=C(O)C(F)(F)F (stereo not drawn)
Percent Effect (30 µM, 30.03 µM): -12.09%

CCC(C)(COc1ncccc1Cl)NCC(=O)NCC(C)C (stereo not drawn)
Percent Effect (30 µM, 30.03 µM): -31.89%

CCC1=N[C@@]2(CC[C@@H]3CN(CC4CC4)C[C@@H]32)C(=O)N1CC1CC1.O=C(O)C(F)(F)F
Percent Effect (30 µM, 30.03 µM): -23.62%

COc1ccnc(N2CCCN(C(=O)Cc3ccc(C)s3)CC2)n1
Percent Effect (10 µM): -47.83%

Cc1cccc(CNC2CC3(CCN(CCO)CC3)c3ccccc32)n1.O=C(O)C(F)(F)F.O=C(O)C(F)(F)F (stereo not drawn)
Percent Effect (30.3 µM, […]): 13.54%

Cn1ncc2c1C(COCC1CC1)CN(C(=O)c1cscn1)C2.O=C(O)C(F)(F)F (stereo not drawn)
Percent Effect (30 µM, 30.03 µM): 21.88%

Cn1cc(CN2CCn3cc(CNC(=O)c4cccn4C)nc3C2)cn1.O=C(O)C(F)(F)F
Percent Effect (30 µM, 30.03 µM): 21.81%

CC(=O)N1CCCCCC1C1CCN(c2ncccc2C#N)CC1 (stereo not drawn)
Percent Effect (30.3 µM, […]): 13.42%

N#Cc1cccnc1N1CCC(C2CCCCCN2C(=O)C2CC2)CC1 (stereo not drawn)
Percent Effect (30.3 µM, […]): 53.48%

N#Cc1cccnc1N1CCC(C2CCCCCN2C(N)=O)CC1 (stereo not drawn)
Percent Effect (30.3 µM, […]): 5.33%

Cn1cnnc1-c1ccnc(NCc2ccccc2)c1
Percent Effect (30.3 µM, […]): 5.527%

Br.Cn1nccc1CN1CCOC(c2cccc(-c3cncnc3)n2)C1 (stereo not drawn)
Percent Effect (30.3 µM, […]): -1.234%

Cn1nccc1CN1CCOC(c2cccc(Nc3ccccn3)n2)C1 (stereo not drawn)
Percent Effect (30.3 µM, […]): 100.5%

Cn1nccc1CN1CCOC(c2ccc(-c3cncnc3)cn2)C1 (stereo not drawn)
Percent Effect (30.3 µM, […]): 1.674%

NC(=O)c1cc(NC(=O)N2CCOCC2)ccc1F
Percent Effect (30 µM, 30.03 µM): -9.926%

NC(=O)c1cc(NC(=O)N2CCCCCC2)ccc1F
Percent Effect (30 µM, 30.03 µM): -43.72%

O=C(Nc1ccc(F)c(Br)c1)N1CCCC1
Percent Effect (30 µM, 30.03 µM): 97.43%

CC(C)CN1CCC2(C=C(C(=O)N(C)C)c3ccccc32)CC1.O=C(O)C(F)(F)F
Percent Effect (30.3 µM, […]): -83.33%

Cc1ccc(CN2CCn3cc(CNC(=O)c4cnn(C)c4)nc3C2)s1.O=C(O)C(F)(F)F
Percent Effect (30 µM, 30.03 µM): -34.09%

CC(C)C(=O)N1CCC2(CC1)COCCN2Cc1ccc(F)cc1.O=C(O)C(F)(F)F
Percent Effect (30 µM, 30.03 µM): 21.09%

Cc1cc2c(=O)n3c(nc2s1)CCN(Cc1cncn1C)CC3.Cl
Percent Effect (30.3 µM, […]): 6.762%

CCCNC(=O)CNc1cc(C#N)ccc1OCC
Percent Effect (30 µM, 30.03 µM): 58.39%

CCOc1ccc(C#N)cc1NCC(=O)OC
Percent Effect (30.3 µM, […]): -4.293% | Percent Effect (10 mM, 10 mM as filed; unlikely as a test dose): -28.98%

CCNC(=O)NC(=O)CNc1cc(C#N)ccc1OCC
Percent Effect (30.3 µM, […]): -6.445% | Percent Effect (10 mM, 10 mM as filed; unlikely as a test dose): -44.56%

CNC(=O)CN(C)C(=O)Cc1csc(C(C)C)n1
Percent Effect (30 µM, 30.03 µM): 70.2%

CC(C)c1nc(CN(C)C(=O)CCc2ccc3c(c2)OCO3)cs1
Percent Effect (30 µM, 30.03 µM): 12.36%

CC(C)C[C@@H](N)C(=O)N(C)Cc1csc(C(C)C)n1
Percent Effect (30 µM, 30.03 µM): 100.6%

CCN(CC(=O)NC)C(=O)Cc1csc(C(C)C)n1
Percent Effect (30 µM, 30.03 µM): -25.08%

CC(C)c1nc(CN(C)C(=O)c2ccc3c(c2)OCC(=O)N3)cs1
Percent Effect (30 µM, 30.03 µM): 17.57%

CCN(CC)C(=O)Cc1csc(C(C)C)n1
Percent Effect (30 µM, 30.03 µM): -85.89%

CC(C)c1nc(CN(C)C(=O)[C@H](N)Cc2ccc(Cl)cc2)cs1
Percent Effect (30 µM, 30.03 µM): -3.528%

CC(C)c1nc(CN(C)C(=O)c2ccc3c(c2)OCO3)cs1
Percent Effect (30 µM, 30.03 µM): 56.82%

CC(C)c1nc(CN(C)C(=O)C(O)c2ccc(Cl)cc2)cs1 (stereo not drawn)
Percent Effect (30 µM, 30.03 µM): 3.875%

Cc1cccc(CN2C(=O)CO[C@@H]3CN(C4CCOCC4)C[C@H]32)c1.O=C(O)C(F)(F)F
Percent Effect (30 µM, 30.03 µM): -46.8%

O=C(O)C(F)(F)F.O=C(c1ccco1)N1C[C@H]2CCCN(CC3CC3)[C@H]2C1
Percent Effect (30 µM, 30.03 µM): -18.48%

CCN(C)c1ncnc2c1CCN(Cc1ccc(F)cc1)CC2.O=C(O)C(F)(F)F.O=C(O)C(F)(F)F
Percent Effect (30 µM, 30.03 µM): 0%

CC(=O)N1CCOCC2(CN(Cc3ccc(C)o3)CCO2)C1.O=C(O)C(F)(F)F (stereo not drawn)
Percent Effect (30 µM, 30.03 µM): 0.2271%

COCCC1(CO)CCCN(CCCc2ccccc2)C1 (stereo not drawn)
Percent Effect (30 µM, 30.03 µM): -35.64%

COCCCC1(CO)CCCN(CCc2ccccn2)C1 (stereo not drawn)
Percent Effect (30 µM, 30.03 µM): -19.7%

COCCCC1(CO)CCCN(CCc2ccccc2)C1 (stereo not drawn)
Percent Effect (30 µM, 30.03 µM): 60.85%

COCCn1c(=O)n(C)c(=O)c2ccc(C3CCC(CN)CC3)nc21.Cl (stereo not drawn)
Percent Effect (30.3 µM, […]): 8.357%

COc1cccc(CNC(Cc2cccs2)c2nc(C)c(C)s2)c1OC.Cl (stereo not drawn)
Percent Effect (30.3 µM, […]): -32.09%

CCc1ccc2nc(C)cc(C(=O)N[C@@H]3CNC[C@H]3O)c2c1
Percent Effect (30 µM, 30.03 µM): -69.69%

CCc1ccc2nc(C)cc(C(=O)N[C@@H]3CCCNC3)c2c1
Percent Effect (30 µM, 30.03 µM): 86.43%

CCc1ccc2nc(C)cc(C(=O)NC[C@@H]3CCNC[C@H]3O)c2c1
Percent Effect (30 µM, 30.03 µM): -34.49%

CCS(=O)(=O)N1CCCC2(COCCN(c3ccccn3)C2)C1.O=C(O)C(F)(F)F (stereo not drawn)
Percent Effect (30 µM, 30.03 µM): -23.72%

Cc1nn(C)c(Cl)c1CNCc1cccnc1N1CCOCC1.Cl
Percent Effect (30 µM, 30.03 µM): 16.35%

COC(=O)Cn1c(C)cc(=O)c2cc(F)ccc21
Percent Effect (30.3 µM, […]): -56.52%

CC1(c2ccccc2)CCCN(Cc2cncn2C2CC2)C1 (stereo not drawn)
Percent Effect (30 µM, 30.03 µM): -39.24%

COCCn1cncc1CN1CCCC(C)(c2ccccc2)C1 (stereo not drawn)
Percent Effect (30 µM, 30.03 µM): -43.69%

CC1(c2ccccc2)CCCN(Cc2cncn2C2CCCC2)C1 (stereo not drawn)
Percent Effect (30 µM, 30.03 µM): 102.5%

Cn1ccc(C(=O)N2CCCCC2c2cc(CCO)[nH]n2)n1 (stereo not drawn)
Percent Effect (30.3 µM, […]): -16.55%

O=C(Cc1cccs1)N1C[C@H]2CN(CC3CCCO3)CC[C@H]2C1.O=C(O)C(F)(F)F (stereo partly drawn)
Percent Effect (30 µM, 30.03 µM): -6.249%

COC(=O)c1cc(C(=O)N2CCOC(C)(C)C2)n(-c2ccccc2)n1
Percent Effect (30.3 µM, […]): 6.059%

Cc1nc(C)n(CC2CCCN2CC(=O)NCCc2ccsc2)n1 (stereo not drawn)
Percent Effect (30 µM, 30.03 µM): -16.47%

CN1CCN(c2ccc(S(N)(=O)=O)cc2C#N)Cc2ccccc21
Percent Effect (30.3 µM, […]): -63.54%

CC[C@H](C)Nc1ncc(-c2ccn(C3CCN(C(C)=O)CC3)n2)cn1
Percent Effect (30.3 µM, […]): -5.339%

CC(=O)N1CCC(n2ccc(-c3cnc(NCC(C)C)nc3)n2)CC1
Percent Effect (30.3 µM, […]): 77.59%

CC(=O)N1CCC(n2ccc(-c3cnc(N4CCOCC4)nc3)n2)CC1
Percent Effect (30.3 µM, […]): 26%

CC(C)n1c(=O)nc2n1C(=O)N(c1ccc(Br)cc1)C2
Percent Effect (30 µM, 30.03 µM): -31.4%

N#Cc1cccc(CN2C[C@H](NC(=O)C3CC3)[C@H]3OCCC[C@H]32)c1.O=C(O)C(F)(F)F
Percent Effect (30.3 µM, […]): -35.12%

CC(=O)N1CCCC2(CCC(=O)N2Cc2cccnc2)C1.O=C(O)C(F)(F)F (stereo not drawn)
Percent Effect (30.3 µM, […]): 1.324%

COCCCN1Cc2cccc(NC(=O)c3cc(F)cc(F)c3)c2C1
Percent Effect (30 µM, 30.03 µM): 34.67%

COCCCN1Cc2cccc(NC(=O)c3ccccc3Cl)c2C1
Percent Effect (30 µM, 30.03 µM): 7.9%

COCCCN1Cc2cccc(NC(=O)c3cc(F)ccc3F)c2C1
Percent Effect (30 µM, 30.03 µM): 52.37%

CN1CCN(C2COC3(CCN(Cc4cccs4)CC3)C2)CC1.O=C(O)C(F)(F)F.O=C(O)C(F)(F)F (stereo not drawn)
Percent Effect (30.3 µM, […]): -470.3%

Cc1nc[nH]c1CN1C[C@@H]2CC[C@H](C1)N(C(=O)CCc1cccnc1)C2
Percent Effect (30 µM, 30.03 µM): -21.46%

Cc1nc(CN2CC3(CCN(c4cnccn4)C3)CC2=O)cs1.O=C(O)C(F)(F)F (stereo not drawn)
Percent Effect (30 µM, 30.03 µM): -45.32%

CCN(CC)C(=O)CCCNC(=O)c1csc(NC2CC2)n1
Percent Effect (30 µM, 30.03 µM): -27.48%

CC(=O)Nc1nc(C(=O)N2CCCC(c3cc(C)[nH]n3)C2)cs1 (stereo not drawn)
Percent Effect (30 µM, 30.03 µM): 16.48%

CC(C)(C)[S+]([O-])CCNC(=O)c1csc(NC2CC2)n1 (stereo not drawn)
Percent Effect (30 µM, 30.03 µM): -59.41%

Cc1cnc(NC(=O)c2csc(NC3CCCC3)n2)s1
Percent Effect (30 µM, 30.03 µM): -9.891%

Cc1[nH]/c(=N\C(=O)c2csc(NC3CC3)n2)sc1C
Percent Effect (30 µM, 30.03 µM): 66.57%

Cc1[nH]/c(=N\C(=O)c2csc(NC3CCCC3)n2)sc1C
Percent Effect (30 µM, 30.03 µM): 95.68%

O=C(O)C(F)(F)F.c1csc(CN2CCC3(CCOCC3COCC3CC3)CC2)n1 (stereo not drawn)
Percent Effect (30.3 µM, […]): -46.34%

C=C(C)CN1CCC(NC(=O)Nc2ccc(F)c(C(=O)NC)c2)CC1
Percent Effect (30.3 µM, […]): -0.7134%

CC[C@@H]1N(Cc2ccc(F)cc2)CCC[C@]12CCC(=O)N2C.O=C(O)C(F)(F)F
Percent Effect (30.3 µM, […]): -14.8%

O=C(O)C(F)(F)F.O=C(c1ccco1)N1CCC2(CCCN(c3ncccn3)C2)C1 (stereo not drawn)
Percent Effect (30.3 µM, […]): -37.47%

CC(=O)Nc1nc2c(s1)C(C)(C)Nc1ccccc1S2
Percent Effect (30.3 µM, […]): -17.63%

CC(=O)Nc1nc2c(s1)C1(CCCC1)Nc1ccccc1S2
Percent Effect (30.3 µM, […]): -6.174%

CC(=O)Nc1nc2c(s1)C1(CCN(C)CC1)Nc1ccccc1S2
Percent Effect (30.3 µM, […]): 83.23%

O=c1c(CN2CCOCC2)coc(O)c1CN1CCOCC1
Percent Effect (30 µM, 30.03 µM): -17.25%

CN1CCN(c2ncc3c(=O)n(-c4cccc(F)c4)c(=O)[nH]c3n2)CC1
Percent Effect (30 µM, 30.03 µM): 11.72%

NC(CC1CCCC1)c1ccc(Oc2ccccc2)cc1 (stereo not drawn)
Percent Effect (30 µM, 30.03 µM): 101.8%

OC(CN1CCN(CC2CCCCC2)CC1)c1ccccc1 (stereo not drawn)
Percent Effect (30 µM, 30.03 µM): -15.73%

Cl.NC(CC1CCCC1)c1ccccc1 (stereo not drawn)
Percent Effect (30 µM, 30.03 µM): -30.59%

COc1ccc(CN(Cc2cnc(N)nc2)CC2CCCO2)c(OC)c1.O=C(O)CC(O)(CC(=O)O)C(=O)O (stereo not drawn)
Percent Effect (30.3 µM, […]): 5.653%

Cc1nc2n(n1)CC(Nc1cc(C(F)(F)F)nc3ncnn13)CC2 (stereo not drawn)
Percent Effect (30 µM, 30.03 µM): 53.11%

CCCc1cc(NC2CCc3ncnn3C2)n2ncnc2n1 (stereo not drawn)
Percent Effect (30 µM, 30.03 µM): 104.4%

CCCc1cc(NC2CCc3nc(CC)nn3C2)n2ncnc2n1 (stereo not drawn)
Percent Effect (30 µM, 30.03 µM): -33.56%

CCc1nc2n(n1)CC(Nc1cc(C)nc3ncnn13)CC2 (stereo not drawn)
Percent Effect (30 µM, 30.03 µM): -89.04%

CCCc1cc(NC2CCc3nc(C)nn3C2)n2ncnc2n1 (stereo not drawn)
Percent Effect (30 µM, 30.03 µM): -21.48%

Cc1cc(NC2CCc3nc(C)nn3C2)n2ncnc2n1 (stereo not drawn)
Percent Effect (30 µM, 30.03 µM): -21.45%

O=C(NC1CC1)[C@H]1C[C@H]2OCC[C@H]2N(Cc2ccc3ccccc3n2)C1.O=C(O)C(F)(F)F.O=C(O)C(F)(F)F
Percent Effect (30.3 µM, […]): -259.7%

COC(=O)CCN(C)Cc1cc(Br)cs1
Percent Effect (30 µM, 30.03 µM): -12.73%

CCOCCC(=O)N1CCc2cccc(S(=O)(=O)N3CCOCC3)c2C1
Percent Effect (30 µM, 30.03 µM): -15.51%
